Common to all, as to assay: PBM; 200 nM protein, PBS
What all share (details): dsDNA, one strand shown

Experiment [1] has as its target T1, PAX4 (Homo sapiens, UniProt O43316 9-242, R227W).
T1 sequence: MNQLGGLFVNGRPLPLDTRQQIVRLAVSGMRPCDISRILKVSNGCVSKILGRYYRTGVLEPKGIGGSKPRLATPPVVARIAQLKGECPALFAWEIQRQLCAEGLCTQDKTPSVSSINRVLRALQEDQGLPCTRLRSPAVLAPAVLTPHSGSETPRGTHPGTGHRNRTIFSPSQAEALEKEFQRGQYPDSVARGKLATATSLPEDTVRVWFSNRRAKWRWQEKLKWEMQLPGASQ

Experiment [2] concerns the target HOXB9 (Homo sapiens, UniProt P17482 171-250, T197M).
For experiment [3], the target named is HOXC9 (Homo sapiens, UniProt P31274 178-260, K195R).
Chain of HOXC9 (Homo sapiens, UniProt P31274 178-260, K195R) (P31274 178-260 K195R): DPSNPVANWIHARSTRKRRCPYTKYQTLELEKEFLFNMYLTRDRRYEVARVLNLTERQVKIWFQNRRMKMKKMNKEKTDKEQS
In experiment [4] the target is HOXB9 (Homo sapiens, UniProt P17482 171-250).
Chain of HOXB9 (Homo sapiens, UniProt P17482 171-250) (P17482 171-250): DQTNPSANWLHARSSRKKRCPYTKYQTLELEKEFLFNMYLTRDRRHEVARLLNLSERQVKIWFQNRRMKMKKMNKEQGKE
Experiment [5] deals with HOXC9 (Homo sapiens, UniProt P31274 178-260).
Chain of HOXC9 (Homo sapiens, UniProt P31274 178-260) (P31274 178-260): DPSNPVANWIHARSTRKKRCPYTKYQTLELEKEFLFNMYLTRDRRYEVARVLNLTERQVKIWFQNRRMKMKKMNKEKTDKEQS
For experiment [6], the target named is HOXC9 (Homo sapiens, UniProt P31274 178-260, R193K).
Chain of HOXC9 (Homo sapiens, UniProt P31274 178-260, R193K) (P31274 178-260 R193K): as the sequence (P31274 178-260) above, with R16K counted along it
Experiment [7] concerns the target HOXC10 (Homo sapiens, UniProt Q9NYD6 254-340, K271E).
In experiment [8] the target is HOXB9 (Homo sapiens, UniProt P17482 171-250, R186Q).
Chain of HOXB9 (Homo sapiens, UniProt P17482 171-250, R186Q) (P17482 171-250 R186Q): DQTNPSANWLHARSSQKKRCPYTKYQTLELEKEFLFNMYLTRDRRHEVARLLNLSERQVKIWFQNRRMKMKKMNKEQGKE
Experiment [9] concerns the target HOXC9 (Homo sapiens, UniProt P31274 178-260, R222W).
For experiment [10], the target named is T2, VENTX (Homo sapiens, UniProt O95231 78-163).
T2 sequence: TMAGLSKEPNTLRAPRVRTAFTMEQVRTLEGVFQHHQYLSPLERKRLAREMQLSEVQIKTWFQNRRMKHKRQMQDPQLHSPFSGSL

The target in experiment [11] is VAX1 (Homo sapiens, UniProt Q5SQQ9 86-172).
Chain of VAX1 (Q5SQQ9 86-172): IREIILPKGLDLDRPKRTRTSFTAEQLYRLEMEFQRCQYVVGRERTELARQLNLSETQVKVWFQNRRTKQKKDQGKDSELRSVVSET
Experiment [12] addresses HOXA4 (Homo sapiens, UniProt Q00056 201-287, W262R).
Experiment [13] concerns the target HOXA4 (Homo sapiens, UniProt Q00056 201-287).
For experiment [14], the target named is HOXA2 (Homo sapiens, UniProt O43364 129-215, Y150S).
Chain of HOXA2 (Homo sapiens, UniProt O43364 129-215, Y150S) (O43364 129-215 Y150S): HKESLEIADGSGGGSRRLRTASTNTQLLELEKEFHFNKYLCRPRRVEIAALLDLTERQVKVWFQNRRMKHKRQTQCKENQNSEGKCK
Experiment [15] deals with HOXA2 (Homo sapiens, UniProt O43364 129-215).
Chain of HOXA2 (Homo sapiens, UniProt O43364 129-215) (O43364 129-215): as the sequence (O43364 129-215 Y150S) above, with S22Y counted along it
Experiment [16] deals with HOXB6 (Homo sapiens, UniProt P17509 132-218, K202E).
Chain of HOXB6 (Homo sapiens, UniProt P17509 132-218, K202E) (P17509 132-218 K202E): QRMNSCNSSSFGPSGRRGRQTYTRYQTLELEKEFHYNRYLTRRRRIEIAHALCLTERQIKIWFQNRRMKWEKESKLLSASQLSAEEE
Experiment [17] concerns the target HOXB6 (Homo sapiens, UniProt P17509 132-218).
Experiment [18] deals with HOXA7 (Homo sapiens, UniProt P31268 116-202).
Chain of HOXA7 (Homo sapiens, UniProt P31268 116-202) (P31268 116-202): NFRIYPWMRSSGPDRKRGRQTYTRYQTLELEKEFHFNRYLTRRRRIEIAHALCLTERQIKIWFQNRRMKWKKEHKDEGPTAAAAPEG
The target in experiment [19] is HOXA7 (Homo sapiens, UniProt P31268 116-202, W177C).
Chain of HOXA7 (Homo sapiens, UniProt P31268 116-202, W177C) (P31268 116-202 W177C): as the sequence (P31268 116-202) above, with W62C counted along it

Chain of HOXB9 (Homo sapiens, UniProt P17482 171-250, T197M) (P17482 171-250 T197M): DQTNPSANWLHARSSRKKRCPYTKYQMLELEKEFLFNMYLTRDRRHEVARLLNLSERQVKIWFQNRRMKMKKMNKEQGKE
Chain of HOXC9 (Homo sapiens, UniProt P31274 178-260, R222W) (P31274 178-260 R222W): as the sequence (P31274 178-260) above, with R45W counted along it
Chain of HOXB6 (Homo sapiens, UniProt P17509 132-218) (P17509 132-218): as the sequence (P17509 132-218 K202E) above, with E71K counted along it
Chain of HOXA4 (Homo sapiens, UniProt Q00056 201-287, W262R) (Q00056 201-287 W262R): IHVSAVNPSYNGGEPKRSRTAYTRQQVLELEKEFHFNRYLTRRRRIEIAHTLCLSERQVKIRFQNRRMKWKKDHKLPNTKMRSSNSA
Chain of HOXA4 (Homo sapiens, UniProt Q00056 201-287) (Q00056 201-287): as the sequence (Q00056 201-287 W262R) above, with R62W counted along it
Chain of HOXC10 (Q9NYD6 254-340 K271E): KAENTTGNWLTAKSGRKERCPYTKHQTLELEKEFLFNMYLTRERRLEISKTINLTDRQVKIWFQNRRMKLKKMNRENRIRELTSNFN

As for AATTAACG, the binding signal in experiment [1] was 10.9 upbm affinity estimate (log intensity, higher = more binding, comparable within an allelic series).

Regarding AATTAAAT, the binding signal in [2] is 10 upbm affinity estimate (log intensity, higher = more binding, comparable within an allelic series); in experiment [3], 12.5 upbm affinity estimate (log intensity, higher = more binding, comparable within an allelic series); in experiment [4], 11.8 upbm affinity estimate (log intensity, higher = more binding, comparable within an allelic series); in experiment [5], 12.5 upbm affinity estimate (log intensity, higher = more binding, comparable within an allelic series); in [6], 12.6 upbm affinity estimate (log intensity, higher = more binding, comparable within an allelic series); in [7], 11.9 upbm affinity estimate (log intensity, higher = more binding, comparable within an allelic series). The binding signal was 11.5 upbm affinity estimate (log intensity, higher = more binding, comparable within an allelic series) in experiment [8]; 11.2 upbm affinity estimate (log intensity, higher = more binding, comparable within an allelic series) in experiment [9]; 11.1 upbm affinity estimate (log intensity, higher = more binding, comparable within an allelic series) in experiment [1].

For GCCAATTA, the binding signal was 12.5 upbm affinity estimate (log intensity, higher = more binding, comparable within an allelic series) in experiment [10] and 12.8 upbm affinity estimate (log intensity, higher = more binding, comparable within an allelic series) in experiment [11].

For the sequence CCAATTAC, the binding signal is 10.9 upbm affinity estimate (log intensity, higher = more binding, comparable within an allelic series) in [4] and 10.6 upbm affinity estimate (log intensity, higher = more binding, comparable within an allelic series) in experiment [8].

On to CAATTACG, for which the binding signal was 10.4 upbm affinity estimate (log intensity, higher = more binding, comparable within an allelic series) in experiment [12] and 13.1 upbm affinity estimate (log intensity, higher = more binding, comparable within an allelic series) in experiment [13].

In the case of GAGGGGGC, the binding signal in experiment [2] is 8.48 upbm affinity estimate (log intensity, higher = more binding, comparable within an allelic series); in [4], 8.37 upbm affinity estimate (log intensity, higher = more binding, comparable within an allelic series); in [8], 8.62 upbm affinity estimate (log intensity, higher = more binding, comparable within an allelic series); in [14], 10.2 upbm affinity estimate (log intensity, higher = more binding, comparable within an allelic series); in experiment [15], 7.38 upbm affinity estimate (log intensity, higher = more binding, comparable within an allelic series).

As for AATTAGCC, the binding signal in experiment [11] was 12.7 upbm affinity estimate (log intensity, higher = more binding, comparable within an allelic series); in experiment [1], 10.6 upbm affinity estimate (log intensity, higher = more binding, comparable within an allelic series).

Turning to CAATTACA, the binding signal is 9.87 upbm affinity estimate (log intensity, higher = more binding, comparable within an allelic series) in experiment [16] and 11.4 upbm affinity estimate (log intensity, higher = more binding, comparable within an allelic series) in [17].

Consider ATTAATGC, for which the binding signal is 11 upbm affinity estimate (log intensity, higher = more binding, comparable within an allelic series) in experiment [18]; 10.9 upbm affinity estimate (log intensity, higher = more binding, comparable within an allelic series) in [1]; 8.84 upbm affinity estimate (log intensity, higher = more binding, comparable within an allelic series) in experiment [19].

With CAATTAGG, the binding signal in [10] was 12.7 upbm affinity estimate (log intensity, higher = more binding, comparable within an allelic series); in [11] it was 12.9 upbm affinity estimate (log intensity, higher = more binding, comparable within an allelic series); in experiment [14], 10.8 upbm affinity estimate (log intensity, higher = more binding, comparable within an allelic series); in [15], 12.1 upbm affinity estimate (log intensity, higher = more binding, comparable within an allelic series).

For the sequence AATTAAGC, the binding signal in [1] is 10.9 upbm affinity estimate (log intensity, higher = more binding, comparable within an allelic series).

CAATTATA: the binding signal in experiment [2] was 10.1 upbm affinity estimate (log intensity, higher = more binding, comparable within an allelic series); in experiment [3], 12.5 upbm affinity estimate (log intensity, higher = more binding, comparable within an allelic series); in experiment [18], 11.4 upbm affinity estimate (log intensity, higher = more binding, comparable within an allelic series); in [16], 10 upbm affinity estimate (log intensity, higher = more binding, comparable within an allelic series); in experiment [19], 8.95 upbm affinity estimate (log intensity, higher = more binding, comparable within an allelic series); in experiment [17], 11.9 upbm affinity estimate (log intensity, higher = more binding, comparable within an allelic series).

Turning to CCTTCGAG, the binding signal in experiment [2] was 8.5 upbm affinity estimate (log intensity, higher = more binding, comparable within an allelic series); in experiment [4], 8.46 upbm affinity estimate (log intensity, higher = more binding, comparable within an allelic series); in experiment [8], 8.5 upbm affinity estimate (log intensity, higher = more binding, comparable within an allelic series).

Take AATTAGCG: the binding signal in experiment [10] is 12.3 upbm affinity estimate (log intensity, higher = more binding, comparable within an allelic series); in [11], 12.6 upbm affinity estimate (log intensity, higher = more binding, comparable within an allelic series); in experiment [1], 11 upbm affinity estimate (log intensity, higher = more binding, comparable within an allelic series).

On to CCAATTAG, for which the binding signal in [10] was 13.1 upbm affinity estimate (log intensity, higher = more binding, comparable within an allelic series); in experiment [11] it was 13.1 upbm affinity estimate (log intensity, higher = more binding, comparable within an allelic series); in [1], 10.8 upbm affinity estimate (log intensity, higher = more binding, comparable within an allelic series); in [14], 10.8 upbm affinity estimate (log intensity, higher = more binding, comparable within an allelic series); in [15], 12.1 upbm affinity estimate (log intensity, higher = more binding, comparable within an allelic series).

As to AATTAAGT, the binding signal in [1] was 10.8 upbm affinity estimate (log intensity, higher = more binding, comparable within an allelic series); in experiment [14], 10.8 upbm affinity estimate (log intensity, higher = more binding, comparable within an allelic series); in [15] it was 11.7 upbm affinity estimate (log intensity, higher = more binding, comparable within an allelic series).

In the case of CCCAGGCG, the binding signal in experiment [3] is 9.48 upbm affinity estimate (log intensity, higher = more binding, comparable within an allelic series); in [5], 9.7 upbm affinity estimate (log intensity, higher = more binding, comparable within an allelic series); in experiment [6], 9.62 upbm affinity estimate (log intensity, higher = more binding, comparable within an allelic series); in experiment [9], 9.63 upbm affinity estimate (log intensity, higher = more binding, comparable within an allelic series); in experiment [14], 10.5 upbm affinity estimate (log intensity, higher = more binding, comparable within an allelic series); in [15], 7.13 upbm affinity estimate (log intensity, higher = more binding, comparable within an allelic series).

The values above are taken from paper PMC11006913.
